Hits are enriched below; roughly 17% of the tested compounds scored in any of these assays.
DT40 TDP1 CPT = DT40-hTDP1 cell growth loss with CPT. chicken DT40 Tdp1-/-;hTDP1 cells + 20 nM CPT, ATP luminescence, 48 h. Potency, µM (doses to about 46.2 µM), for inactives: at the highest dose activity change, negative = growth inhibition, hits mostly inhibitors. 12% of 420,000 active. AID 686979; note: % is set by controls: 0 for no effect and ±100 for the full control effect; nearly all actives have a fitted effect of over 55% in size
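Cell growth measured by CellTiter-Glo luminescence after a minimum 48 h, 37 C compound exposure with 20 nM CPT in Tdp1-knockout DT40 cells stably expressing hTDP1, seeded 400/well; qHTS titration format.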
S2 tox = viability counter-screen for ATXN expression inhibitors; S2 cells (HEK-293 line with an ATXN2-luciferase reporter) viability, CellTiter-Fluor protease fluorescence, 24 h; Potency, µM (series often up to 56.7 µM), usual class: cytotoxic; 0.49% of 400,000 active; AID 651635; note: nearly all actives have a fitted effect of over 40% in size
ATXN2 expr inh = reduces ATXN2 reporter expression in HEK-293 cells; HEK-293 ATXN2-luciferase reporter, luminescence, 24 h; Potency, µM (highest dose often 57 µM), for the others: at the top dose activity change, negative = inhibition, usual class: inhibitors; 0.72% of 360,000 active; note: % is set by controls: 0 for no effect and ±100 for the full control effect; nearly all actives have a fitted effect of over 55% in size
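qHTS (up to 57 uM final) was run with 24 h compound exposure of reporter cells at 37 °C. Each well was multiplexed: SteadyGlo luminescence measured ATXN2-luciferase expression after a fluorogenic Gly-Phe-AFC viability readout (25 uM final).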
TGFb SMAD3 inh = blocks TGF-b signaling | HepG2 CAGA-GFP TGF-b/SMAD3 reporter, GFP fluorescence, 18 h; TGF-beta stimulated, 500 pg/mL final | Potency, µM (highest dose often 46.1 µM), for inactives: top-dose activity, negative = inhibition, usual class: inhibitors | 1.2% of 410,000 active; note: % is set by controls: 0 for no effect and ±100 for the full control effect; nearly all actives have a fitted effect of over 65% in size
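Read-out: total well GFP (ex488/em500-530) summed from mean per-cell fluorescence. Cells: HEPG2 CAGA-GFP, 1% FBS DMEM, 18 h at 37 degrees C with 500 pg/mL final TGF-beta. Unstimulated wells served as the full-inhibition control; stimulated DMSO wells = 0%.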
TDP1 cell noCPT = qHTS for Inhibitors of human tyrosyl-DNA phosphodiesterase 1 (TDP1): qHTS in cells in absence of CPT; DT40 Tdp1-/- hTDP1 cells, no CPT, ATP luminescence, 48 h; Potency, µM (series often up to 46.2 µM), without a hit: at the top dose activity change, negative = growth inhibition, usual class: inhibitors; 15% of 420,000 active; AID 686978, 2013; note: % is set by controls: 0 for no effect and ±100 for the full control effect; nearly all actives have a fitted effect of over 55% in size
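Stably hTDP1-transfected Tdp1-null chicken DT40 cells were treated with library compounds minus camptothecin and grown for at least 48 hr at 37 °C, after which cellular ATP was quantified by luminescence.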
HepG2 tox = kills HepG2 cells in TGF-b inhibitor counter-screen; Potency, µM (doses to about 46.1 µM), for the others: at the top dose activity change, negative = cytotoxicity, actives largely listed as cytotoxic; HepG2 CAGA-GFP viability, ATP luminescence, 18 h; AID 588856; 0.76% of 410,000 active
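HepG2 CAGA-GFP cells (1000/well, DMEM with 1% FBS) received compound, then TGF-beta at 500 pg/mL final, and were incubated 18 hours at 37 degrees C. Viability was read by CellTiter-Glo luminescence. Media-only wells were set as complete cell-killing and DMSO as no toxicity.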
An asterisk follows results filed as active; i = inactive; ? = inconclusive; nt = no result given; [ ] = dose if it differs, or a comment. Calls come from the whole dose curve; as a rule, active = well fitted curve in the direction sought with a large enough effect; inconclusive = small, poorly fitted or top-dose-only effect, or another doubt; inactive = no such curve, though single readings can be large; an effect the other way counts as inactive or inconclusive. Potency is the fitted concentration of half-maximal effect.

SMILES	DT40 TDP1 CPT	S2 tox	ATXN2 expr inh	TGFb SMAD3 inh	TDP1 cell noCPT	HepG2 tox
Cc1nc(-c2ccccc2)nc2[nH]c(=O)n(-c3ccccc3)c(=O)c12	?	i	25%	-6%	?	-18%
CC1(C(=O)NCc2ccccc2)CN(S(C)(=O)=O)CC(=O)N1CCCn1ccnc1 (stereo unspecified)	34%	nt	nt	nt	12%	nt
Cc1ccc(C(=O)NCC(=O)OCCCOC(=O)CNC(=O)c2ccc(C)c(C)c2)cc1C	-16%	i	-9%	2%	-13%	-24%
COc1ccc(C2=C(C=C(C#N)C#N)C(c3ccccc3C)c3ccccc3O2)cc1OC (stereo unspecified)	?	i	?	?	21µM*	15%
O=C(NCCc1nc2ccccc2n1CCCOc1ccccc1)C1CCCCC1	10µM*	nt	nt	?	11µM*	-9%
COC(=O)N1CCC2(CC1)CN(c1ccncc1)C2	-16%	nt	nt	nt	?	nt
Cc1ccc(NC(=O)CCc2nnc3n(CC(C)C)c(=O)c4ccccc4n23)cc1C	26µM*	nt	nt	-17%	23µM*	-1%
COc1ccccc1NCC(=O)N/N=C/c1c(O)ccc2ccccc12	5.8µM*	i	2.5µM*	-1%	2.9µM*	-48%
CC(=O)N1C(Nc2ccc(Cl)cc2)CCN1c1ccccc1 (stereo unspecified)	-20%	i	-26%	-4%	-19%	-16%
C=CCN1C=C2C(=O)C(C)(OC(=O)C3CCCC3)C(=O)C(c3ccccc3)=C2C=C1CCCC(=O)OC (stereo unspecified)	-15%	i	-8%	6%	-18%	-1%
Cc1cc2c(cc1C)C(c1cc(Br)ccc1F)CC(=O)N2 (stereo unspecified)	?	i	-3%	?	16µM*	-34%
O=C(NC(=S)Nc1cccnc1Cl)c1ccc(F)cc1	-22%	i	27%	14%	?	6%
O=C(Nc1ccccc1)NC1CCCc2ccccc21 (stereo unspecified)	?	i	nt	1%	18µM*	-4%
COc1ccc(NC(=O)CCc2nnc3n(Cc4ccccc4Cl)c(=O)c4ccccc4n23)cc1	3.3µM*	nt	nt	0%	3.3µM*	3%
NC(=O)C1CCCN(Cc2ccc3c(c2)CN(Cc2ccccc2)CCO3)C1 (stereo unspecified)	6%[9.04 µM]	i	nt	nt	-18%	nt
CN1CCN(CCCNCc2cn(CCC#N)c3ccccc23)CC1	0%	i	-10%	2%	-14%	-11%
COc1ccc(C(=O)NC(=S)NNC(=O)c2ccccc2O)cc1	15µM*	i	-20%	-13%	12µM*	-21%
CCOc1c(Br)cc(CNc2ccc(N3CCOCC3)cc2)cc1OC	?	i	-7%	?	?	-28%
CC(C)NC(=O)c1cc(C2CCCCN2C(=O)c2ccc(C#N)cc2)on1 (stereo unspecified)	?	i	5%	43%	1%	6%
COc1ccccc1N1CCN(C(=O)CCCN2C(=O)c3cccc4cccc(c34)C2=O)CC1	16µM*	?	-16%	?	29µM*	-16%
O=C(CCc1nc(-c2ccccc2Cl)no1)Nc1cccnc1	21µM*	i	-16%	5%	?	9%
CSc1ccc(OC2(C)CCN(Cc3ccc(OC(F)(F)F)cc3)C2)cc1 (stereo unspecified)	-27%	i	-3%	-14%	?	-45%
CCC(=O)/C=C1/Sc2ccccc2N1CC	?	i	3%	-9%	?	7%
COC(=O)c1ccccc1OCCOCCOc1cccc2ccc(C)nc12	?	i	-6%	4%	23µM*	6%
C=CCNC(=S)N1CCC(C(=O)c2ccc(C)cc2)CC1	26µM*	i	-15%	0%	?	-5%
SMILES	DT40 TDP1 CPT	S2 tox	ATXN2 expr inh	TGFb SMAD3 inh	TDP1 cell noCPT	HepG2 tox
Cc1cccc(-c2nc(CN3CCCC(C(=O)NCc4ccc(Cl)cc4)C3)c(C)o2)c1 (stereo unspecified)	-86%	i	-8%	?	7.3µM*	-18%
CC(C)CN1CCN(Cc2nc(C(C)C)cs2)CC1CCO (stereo unspecified)	22%	i	4%	-7%	-3%	-25%
CCOC(=O)C(NC(=O)c1ccccc1)(OCc1ccc(F)cc1)C(F)(F)F (stereo unspecified)	-27%	?	-10%	-3%	18µM*	-20%
O=C1N[C@@H](Cc2ccccc2)COC(=O)[C@@H](Cc2ccc(F)cc2)C/C=C\C[C@@H]1CC(=O)N(CCO)Cc1ccccc1	23µM*	?	?	?	18µM*	-39%
Cc1ccc(/C=C2/C(=O)ON=C2c2ccccc2)o1	21µM*	i	nt	-25%	15µM*	-7%
O=C(Nc1ccc(Cl)c(Cl)c1)Nc1cc(S(=O)(=O)N2CCOCC2)ccc1N1CCCC1	?	i	?	?	18µM*	3%
N#CC(C#N)=NNc1ccc(S(=O)(=O)N2CCCCC2)cc1	?	?	-13%	7.9µM*	16µM*	-44%
CCN(CC)C(=O)c1[nH]cnc1C(=O)NC1CCN(C(=O)OC(C)(C)C)CC1	-3%	i	5%	-4%	-7%	-7%
COC(C(=O)NC(C(C)C)C(C)C)c1ccccc1 (stereo unspecified)	-6%	i	-6%	10%	1%	-1%
COc1ccc(/C=C/C(=O)O/N=C(\N)c2ccccc2)cc1OC	-23%	i	51%	-17%	-20%	-34%
CCN1C(=O)C2C(c3ccccc3F)NC(Cc3ccc(O)cc3)(C(=O)OC)C2C1=O (stereo unspecified)	?	i	-14%	-3%	?	-3%
Cc1ccc(C(=O)NC(=S)NNC(=O)COc2ccc([N+](=O)[O-])cc2)cc1	?	i	-1%	1%	15µM*	-2%
CCc1c(C)nc2ncnn2c1N1CCC(C(=O)Nc2ccccc2)CC1	?	i	-28%	-5%	16µM*	-31%
C=CCNCCCCOc1ccccc1-c1ccccc1	?	i	-4%	-2%	?	-7%
COc1cc(Cl)c(C)cc1NC(=O)c1cnn(-c2ccc(F)cc2F)c1C1CCN(C(=O)OC(C)(C)C)CC1	?	nt	nt	?	?	-35%
COc1ccc(-n2c(=O)c(-c3cc(F)cc(F)c3)nc3cncnc32)cc1	0%	nt	nt	nt	20%	nt
O=C1CC(c2ccccc2)Cc2[nH]c(=O)c(-c3nc(-c4ccc(Cl)cc4)cs3)cc21 (stereo unspecified)	0.58µM*	nt	nt	-2%	0.65µM*	-1%

Screening results as filed in PubChem.
